# Results reported in PMC7862700, “An all-to-all approach to the identification of sequence-specific readers for epigenetic DNA modifications on cytosine”.
# Columns and labels:
# Assay in all cases: DAPPL (digital affinity profiling via proximity ligation, sequencing); 10 mM Tris-HCl pH 7.5, 50 mM NaCl, 1 mM DTT, 4% glycerol, room temperature, 30 min; GST-TFs on glutathione beads, 16-mer random dsDNA library, 0.1% formaldehyde crosslink after washing; high values mean tight binding
# [1] = target: T1, FLI1 (Homo sapiens, UniProt Q01543 1-452); details: protein: recombinant; tags: N-terminal GST; dsDNA, one strand shown
# T1 sequence: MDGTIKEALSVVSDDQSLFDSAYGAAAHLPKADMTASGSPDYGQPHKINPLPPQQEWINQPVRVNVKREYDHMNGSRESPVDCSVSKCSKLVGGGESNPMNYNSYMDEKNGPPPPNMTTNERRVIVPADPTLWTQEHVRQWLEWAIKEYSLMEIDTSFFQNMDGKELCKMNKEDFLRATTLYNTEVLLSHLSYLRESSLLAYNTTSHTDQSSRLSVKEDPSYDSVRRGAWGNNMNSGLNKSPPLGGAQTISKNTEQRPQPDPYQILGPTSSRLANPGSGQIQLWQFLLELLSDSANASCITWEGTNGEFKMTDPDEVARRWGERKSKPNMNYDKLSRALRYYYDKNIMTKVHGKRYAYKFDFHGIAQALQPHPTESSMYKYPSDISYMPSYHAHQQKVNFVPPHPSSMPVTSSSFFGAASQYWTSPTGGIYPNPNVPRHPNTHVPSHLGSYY
# Method in brief: (§1)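 A tag-only sample was pooled with DNA-barcoded human transcription factors that had been expressed in yeast as GST fusions and captured on glutathione beads. The pools were incubated for 30 min at room temperature with 200 nmole of a random double-stranded 16-mer DNA library in Tris/NaCl/DTT/glycerol buffer, then washed, crosslinked with 0.1% formaldehyde, proximity-ligated (BsaI/T4 ligase, 1 h, 37 °C), PCR-amplified and sequenced on an Illumina NextSeq500. Binding signal is each hexamer's read frequency for a factor divided by its frequency for the tag-only sample.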
# [2] = target: T2, ELK1 (Homo sapiens, UniProt P19419 1-428); details: protein: recombinant; tags: N-terminal GST; dsDNA, one strand shown
# T2 sequence: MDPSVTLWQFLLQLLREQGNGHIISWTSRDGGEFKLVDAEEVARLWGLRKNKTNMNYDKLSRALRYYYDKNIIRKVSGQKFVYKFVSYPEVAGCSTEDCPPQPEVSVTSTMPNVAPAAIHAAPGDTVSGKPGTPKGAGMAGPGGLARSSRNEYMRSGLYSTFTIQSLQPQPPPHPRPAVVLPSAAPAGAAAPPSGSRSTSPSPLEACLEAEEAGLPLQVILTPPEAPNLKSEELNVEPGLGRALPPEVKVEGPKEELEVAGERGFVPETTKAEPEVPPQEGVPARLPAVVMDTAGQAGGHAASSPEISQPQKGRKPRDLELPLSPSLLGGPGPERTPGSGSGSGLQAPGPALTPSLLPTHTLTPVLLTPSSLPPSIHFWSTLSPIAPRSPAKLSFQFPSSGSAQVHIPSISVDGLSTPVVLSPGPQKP
# Method in brief: as §1
# [3] = target: T3, GABPA (Homo sapiens, UniProt Q06546 1-454); details: protein: recombinant; tags: N-terminal GST; dsDNA, one strand shown
# T3 sequence: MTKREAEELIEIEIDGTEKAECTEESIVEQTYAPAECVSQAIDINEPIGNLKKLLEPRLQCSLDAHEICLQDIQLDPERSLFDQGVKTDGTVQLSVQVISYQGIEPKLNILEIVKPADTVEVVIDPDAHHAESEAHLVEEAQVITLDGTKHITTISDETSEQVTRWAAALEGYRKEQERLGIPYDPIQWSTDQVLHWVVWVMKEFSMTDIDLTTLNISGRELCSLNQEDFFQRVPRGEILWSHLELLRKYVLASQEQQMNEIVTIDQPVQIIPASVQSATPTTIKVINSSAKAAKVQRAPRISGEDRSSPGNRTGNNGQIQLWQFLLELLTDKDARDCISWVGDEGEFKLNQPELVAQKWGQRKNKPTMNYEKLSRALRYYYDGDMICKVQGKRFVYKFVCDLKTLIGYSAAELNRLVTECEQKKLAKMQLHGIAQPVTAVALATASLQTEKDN
# Method in brief: as §1
# [4] = target: T4, ERG (Homo sapiens, UniProt P11308 1-479); details: protein: recombinant; tags: N-terminal GST; dsDNA, one strand shown
# T4 sequence: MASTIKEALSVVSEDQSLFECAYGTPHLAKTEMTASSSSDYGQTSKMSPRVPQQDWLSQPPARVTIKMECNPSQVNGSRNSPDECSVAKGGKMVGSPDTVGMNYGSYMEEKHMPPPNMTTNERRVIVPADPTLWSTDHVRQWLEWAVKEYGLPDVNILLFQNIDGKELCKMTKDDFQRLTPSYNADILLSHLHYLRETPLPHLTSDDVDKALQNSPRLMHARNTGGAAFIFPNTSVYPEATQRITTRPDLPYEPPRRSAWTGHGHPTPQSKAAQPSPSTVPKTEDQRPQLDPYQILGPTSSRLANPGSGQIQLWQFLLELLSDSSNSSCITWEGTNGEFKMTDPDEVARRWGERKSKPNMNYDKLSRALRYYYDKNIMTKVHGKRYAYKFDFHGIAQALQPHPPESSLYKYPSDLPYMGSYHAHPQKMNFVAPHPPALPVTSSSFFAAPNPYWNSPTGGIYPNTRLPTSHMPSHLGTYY
# Method in brief: as §1
# [5] = target: ELF1 (Homo sapiens, UniProt P32519 1-619); details: protein: recombinant; tags: N-terminal GST; dsDNA, one strand shown
# Sequence of ELF1 (P32519 whole entry): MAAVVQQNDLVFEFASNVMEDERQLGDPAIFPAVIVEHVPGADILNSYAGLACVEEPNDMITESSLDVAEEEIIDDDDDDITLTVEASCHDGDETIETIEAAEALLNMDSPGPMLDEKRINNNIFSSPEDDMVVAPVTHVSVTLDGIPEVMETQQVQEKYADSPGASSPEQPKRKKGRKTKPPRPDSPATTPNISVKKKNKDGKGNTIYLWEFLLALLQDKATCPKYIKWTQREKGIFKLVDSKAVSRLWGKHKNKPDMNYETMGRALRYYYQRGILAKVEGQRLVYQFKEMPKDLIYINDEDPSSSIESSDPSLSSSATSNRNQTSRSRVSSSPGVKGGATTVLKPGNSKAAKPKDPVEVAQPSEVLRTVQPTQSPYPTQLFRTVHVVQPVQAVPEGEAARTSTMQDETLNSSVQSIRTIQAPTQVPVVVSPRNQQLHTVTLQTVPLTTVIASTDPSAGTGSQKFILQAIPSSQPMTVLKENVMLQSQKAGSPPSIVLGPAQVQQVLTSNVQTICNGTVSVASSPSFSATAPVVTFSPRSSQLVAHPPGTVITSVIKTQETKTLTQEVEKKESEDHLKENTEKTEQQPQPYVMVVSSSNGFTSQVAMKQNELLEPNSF
# Method in brief: as §1
# [6] = target: T5, EHF (Homo sapiens, UniProt Q9NZC4 1-300); details: protein: recombinant; tags: N-terminal GST; dsDNA, one strand shown
# T5 sequence: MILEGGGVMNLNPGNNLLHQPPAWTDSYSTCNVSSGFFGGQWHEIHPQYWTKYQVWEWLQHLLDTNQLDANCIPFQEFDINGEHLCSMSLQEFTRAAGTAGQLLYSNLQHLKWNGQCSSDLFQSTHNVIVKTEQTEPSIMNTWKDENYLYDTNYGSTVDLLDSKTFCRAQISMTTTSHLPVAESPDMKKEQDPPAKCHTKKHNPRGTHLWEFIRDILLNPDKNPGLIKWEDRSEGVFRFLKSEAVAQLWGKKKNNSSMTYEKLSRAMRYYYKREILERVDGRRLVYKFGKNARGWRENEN
# Method in brief: as §1
# [7] = target: SPI1 (Homo sapiens, UniProt P17947 1-270); details: protein: recombinant; tags: N-terminal GST; dsDNA, one strand shown
# Method in brief: as §1
# [8] = target: SPIB (Homo sapiens, UniProt Q01892 1-262); details: protein: recombinant; tags: N-terminal GST; dsDNA, one strand shown
# Sequence of SPIB (Q01892 whole entry): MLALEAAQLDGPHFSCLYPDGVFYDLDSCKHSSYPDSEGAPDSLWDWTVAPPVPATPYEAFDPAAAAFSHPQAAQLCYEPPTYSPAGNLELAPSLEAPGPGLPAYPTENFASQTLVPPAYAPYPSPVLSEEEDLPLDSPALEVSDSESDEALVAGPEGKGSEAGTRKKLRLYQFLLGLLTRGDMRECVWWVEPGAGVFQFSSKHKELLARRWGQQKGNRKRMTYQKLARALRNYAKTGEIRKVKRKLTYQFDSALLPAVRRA
# Method in brief: as §1
# [9] = target: T6, ELK3 (Homo sapiens, UniProt P41970 1-407); details: protein: recombinant; tags: N-terminal GST; dsDNA, one strand shown
# T6 sequence: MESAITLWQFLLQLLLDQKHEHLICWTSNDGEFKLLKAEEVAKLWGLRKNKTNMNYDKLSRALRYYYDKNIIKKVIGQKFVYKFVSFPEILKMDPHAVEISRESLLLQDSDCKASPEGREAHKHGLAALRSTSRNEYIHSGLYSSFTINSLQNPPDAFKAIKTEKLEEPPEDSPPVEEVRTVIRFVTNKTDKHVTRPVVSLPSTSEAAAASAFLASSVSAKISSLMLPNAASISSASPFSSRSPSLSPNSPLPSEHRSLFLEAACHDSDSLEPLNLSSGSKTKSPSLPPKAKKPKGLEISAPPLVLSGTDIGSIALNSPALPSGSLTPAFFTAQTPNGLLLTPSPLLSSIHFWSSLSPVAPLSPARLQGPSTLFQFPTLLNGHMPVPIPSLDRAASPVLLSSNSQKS
# Method in brief: as §1
# [10] = target: T7, FEV (Homo sapiens, UniProt Q99581 1-238); details: protein: recombinant; tags: N-terminal GST; dsDNA, one strand shown
# T7 sequence: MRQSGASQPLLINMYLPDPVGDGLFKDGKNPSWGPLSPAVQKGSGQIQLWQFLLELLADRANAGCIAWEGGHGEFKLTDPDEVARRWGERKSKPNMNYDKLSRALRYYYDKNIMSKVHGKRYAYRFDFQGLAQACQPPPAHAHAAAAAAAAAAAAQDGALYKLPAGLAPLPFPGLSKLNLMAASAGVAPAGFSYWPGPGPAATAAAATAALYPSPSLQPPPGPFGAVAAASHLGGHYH
# Method in brief: as §1
# [11] = target: ETV5 (Homo sapiens, UniProt P41161 1-510); details: protein: recombinant; tags: N-terminal GST; dsDNA, one strand shown
# Sequence of ETV5 (P41161 whole entry): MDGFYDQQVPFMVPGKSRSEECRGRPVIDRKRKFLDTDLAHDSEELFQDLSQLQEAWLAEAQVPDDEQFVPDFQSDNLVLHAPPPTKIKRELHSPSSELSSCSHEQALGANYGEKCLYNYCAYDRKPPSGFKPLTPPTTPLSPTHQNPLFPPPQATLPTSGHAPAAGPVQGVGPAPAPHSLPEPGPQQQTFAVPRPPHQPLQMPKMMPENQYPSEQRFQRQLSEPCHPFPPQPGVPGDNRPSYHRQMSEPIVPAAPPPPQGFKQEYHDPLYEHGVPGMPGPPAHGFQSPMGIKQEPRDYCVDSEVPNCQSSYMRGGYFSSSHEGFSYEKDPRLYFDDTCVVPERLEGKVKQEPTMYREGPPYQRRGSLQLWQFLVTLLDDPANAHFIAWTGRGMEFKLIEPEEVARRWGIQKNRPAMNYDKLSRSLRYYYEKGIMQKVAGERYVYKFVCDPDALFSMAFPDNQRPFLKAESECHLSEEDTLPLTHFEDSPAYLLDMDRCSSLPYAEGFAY
# Method in brief: as §1
# [12] = target: HSF1 (Homo sapiens, UniProt Q00613 1-529); details: protein: recombinant; tags: N-terminal GST; chain copies: 3; dsDNA, one strand shown
# Sequence of HSF1 (Q00613 whole entry): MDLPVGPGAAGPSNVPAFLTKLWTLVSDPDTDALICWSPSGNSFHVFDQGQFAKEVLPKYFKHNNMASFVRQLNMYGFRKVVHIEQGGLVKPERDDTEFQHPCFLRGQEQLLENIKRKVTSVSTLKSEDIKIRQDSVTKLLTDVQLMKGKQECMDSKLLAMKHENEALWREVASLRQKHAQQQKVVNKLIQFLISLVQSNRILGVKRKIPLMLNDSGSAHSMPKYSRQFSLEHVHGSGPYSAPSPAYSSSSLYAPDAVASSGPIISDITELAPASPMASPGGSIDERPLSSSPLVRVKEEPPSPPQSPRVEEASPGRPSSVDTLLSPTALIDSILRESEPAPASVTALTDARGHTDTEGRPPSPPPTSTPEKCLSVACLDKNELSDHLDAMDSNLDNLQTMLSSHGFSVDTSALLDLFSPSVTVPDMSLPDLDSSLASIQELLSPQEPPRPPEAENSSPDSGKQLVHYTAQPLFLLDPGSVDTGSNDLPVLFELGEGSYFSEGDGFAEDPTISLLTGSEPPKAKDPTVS
# Method in brief: as §1
# [13] = target: T8, SPIC (Homo sapiens, UniProt Q8N5J4 1-248); details: protein: recombinant; tags: N-terminal GST; dsDNA, one strand shown
# T8 sequence: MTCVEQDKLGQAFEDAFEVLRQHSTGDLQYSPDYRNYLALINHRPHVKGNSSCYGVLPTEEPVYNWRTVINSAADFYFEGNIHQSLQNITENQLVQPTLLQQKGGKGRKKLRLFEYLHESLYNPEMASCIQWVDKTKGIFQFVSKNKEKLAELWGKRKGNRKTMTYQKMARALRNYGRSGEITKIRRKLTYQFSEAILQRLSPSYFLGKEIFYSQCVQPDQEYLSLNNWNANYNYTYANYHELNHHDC
# Method in brief: as §1
# [14] = target: ELF4 (Homo sapiens, UniProt Q99607 1-663); details: protein: recombinant; tags: N-terminal GST; dsDNA, one strand shown
# Sequence of ELF4 (Q99607 whole entry): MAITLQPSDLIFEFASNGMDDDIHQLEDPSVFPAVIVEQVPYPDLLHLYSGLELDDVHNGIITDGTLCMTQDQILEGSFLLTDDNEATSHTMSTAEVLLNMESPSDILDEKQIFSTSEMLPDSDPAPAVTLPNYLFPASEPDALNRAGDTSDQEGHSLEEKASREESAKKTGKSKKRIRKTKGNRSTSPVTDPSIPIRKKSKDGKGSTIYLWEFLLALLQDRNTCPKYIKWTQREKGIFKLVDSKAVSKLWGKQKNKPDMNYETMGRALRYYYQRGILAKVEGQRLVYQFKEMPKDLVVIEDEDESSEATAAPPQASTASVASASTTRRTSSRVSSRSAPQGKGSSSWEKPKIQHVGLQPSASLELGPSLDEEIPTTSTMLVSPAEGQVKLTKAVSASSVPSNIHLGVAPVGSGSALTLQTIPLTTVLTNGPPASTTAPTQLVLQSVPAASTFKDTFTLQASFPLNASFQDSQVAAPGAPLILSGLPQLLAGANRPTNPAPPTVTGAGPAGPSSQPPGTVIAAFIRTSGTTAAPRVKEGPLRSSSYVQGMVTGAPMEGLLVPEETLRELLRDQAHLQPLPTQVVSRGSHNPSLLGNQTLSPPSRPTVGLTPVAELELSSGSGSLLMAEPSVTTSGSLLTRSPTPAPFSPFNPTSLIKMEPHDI
# Method in brief: as §1
# [15] = target: T9, ELK4 (Homo sapiens, UniProt P28324-2 1-405); details: protein: recombinant; tags: N-terminal GST; dsDNA, one strand shown
# T9 sequence: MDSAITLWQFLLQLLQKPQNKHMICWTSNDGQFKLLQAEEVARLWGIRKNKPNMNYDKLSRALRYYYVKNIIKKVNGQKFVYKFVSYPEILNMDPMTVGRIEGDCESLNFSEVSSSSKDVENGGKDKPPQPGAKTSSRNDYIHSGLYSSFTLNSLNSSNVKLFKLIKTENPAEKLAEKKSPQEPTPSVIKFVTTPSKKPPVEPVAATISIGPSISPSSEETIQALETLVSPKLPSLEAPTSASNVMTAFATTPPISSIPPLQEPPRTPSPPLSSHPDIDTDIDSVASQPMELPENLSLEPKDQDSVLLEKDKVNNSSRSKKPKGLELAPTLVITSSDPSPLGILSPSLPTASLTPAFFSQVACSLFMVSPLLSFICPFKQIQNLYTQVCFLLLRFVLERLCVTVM
# Method in brief: as §1
# [16] = target: T10, ETV2 (Homo sapiens, UniProt O00321 1-342); details: protein: recombinant; tags: N-terminal GST; dsDNA, one strand shown
# T10 sequence: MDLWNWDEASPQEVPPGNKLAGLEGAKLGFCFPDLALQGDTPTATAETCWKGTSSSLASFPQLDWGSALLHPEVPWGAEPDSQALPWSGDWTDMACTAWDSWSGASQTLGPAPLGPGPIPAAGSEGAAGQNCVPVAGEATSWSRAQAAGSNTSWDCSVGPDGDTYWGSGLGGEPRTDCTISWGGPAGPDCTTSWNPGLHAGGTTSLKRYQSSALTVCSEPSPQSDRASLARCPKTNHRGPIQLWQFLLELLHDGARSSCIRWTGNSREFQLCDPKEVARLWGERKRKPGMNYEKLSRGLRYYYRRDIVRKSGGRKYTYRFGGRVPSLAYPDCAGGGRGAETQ
# Method in brief: as §1
# [17] = target: T11, ELF3 (Homo sapiens, UniProt P78545 1-371); details: protein: recombinant; tags: N-terminal GST; dsDNA, one strand shown
# T11 sequence: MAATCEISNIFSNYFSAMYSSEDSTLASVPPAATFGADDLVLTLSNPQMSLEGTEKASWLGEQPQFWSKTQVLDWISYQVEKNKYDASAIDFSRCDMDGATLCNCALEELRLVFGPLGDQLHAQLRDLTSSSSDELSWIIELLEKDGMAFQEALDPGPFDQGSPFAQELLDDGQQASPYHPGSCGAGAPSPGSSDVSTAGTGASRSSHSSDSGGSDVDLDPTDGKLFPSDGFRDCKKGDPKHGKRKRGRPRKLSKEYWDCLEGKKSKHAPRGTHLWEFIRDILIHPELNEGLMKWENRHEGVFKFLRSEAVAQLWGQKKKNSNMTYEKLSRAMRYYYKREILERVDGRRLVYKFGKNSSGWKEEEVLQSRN
# Method in brief: as §1
# [18] = target: CRX (Homo sapiens, UniProt O43186 1-299); details: protein: recombinant; tags: N-terminal GST; dsDNA, one strand shown
# Sequence of CRX (O43186 whole entry): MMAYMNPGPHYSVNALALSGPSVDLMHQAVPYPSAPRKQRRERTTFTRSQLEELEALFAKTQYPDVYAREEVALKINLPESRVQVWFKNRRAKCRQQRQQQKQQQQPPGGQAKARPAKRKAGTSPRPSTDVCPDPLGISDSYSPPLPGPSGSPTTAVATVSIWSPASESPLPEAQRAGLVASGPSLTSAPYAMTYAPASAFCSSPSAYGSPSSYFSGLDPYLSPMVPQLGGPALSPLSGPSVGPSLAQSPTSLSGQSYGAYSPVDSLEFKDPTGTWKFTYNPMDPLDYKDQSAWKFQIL
# Method in brief: as §1
# [19] = target: ETV1 (Homo sapiens, UniProt P50549 1-477); details: protein: recombinant; tags: N-terminal GST; dsDNA, one strand shown
# Sequence of ETV1 (P50549 whole entry): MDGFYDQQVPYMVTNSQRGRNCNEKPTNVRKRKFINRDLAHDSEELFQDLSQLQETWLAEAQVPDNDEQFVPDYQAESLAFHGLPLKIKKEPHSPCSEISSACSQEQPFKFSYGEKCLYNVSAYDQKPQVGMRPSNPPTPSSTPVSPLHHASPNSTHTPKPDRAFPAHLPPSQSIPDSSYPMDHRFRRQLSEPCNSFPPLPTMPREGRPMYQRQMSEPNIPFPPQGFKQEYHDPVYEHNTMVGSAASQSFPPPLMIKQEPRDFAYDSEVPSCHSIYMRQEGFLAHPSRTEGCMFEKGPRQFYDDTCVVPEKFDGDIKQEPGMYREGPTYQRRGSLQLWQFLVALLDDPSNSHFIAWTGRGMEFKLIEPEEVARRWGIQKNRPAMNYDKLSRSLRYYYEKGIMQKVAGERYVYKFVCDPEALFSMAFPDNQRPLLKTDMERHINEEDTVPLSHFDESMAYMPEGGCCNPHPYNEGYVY
# Method in brief: as §1
sequence,measurement,setting,value
ACGTCC,binding signal,[1],"1.59 fold enrichment (6-mer frequency, TF over GST control)"
same,binding signal,[2],"1.58 fold enrichment (6-mer frequency, TF over GST control)"
same,binding signal,[3],"1.61 fold enrichment (6-mer frequency, TF over GST control)"
same,binding signal,[4],"1.67 fold enrichment (6-mer frequency, TF over GST control)"
same,binding signal,[5],"1.55 fold enrichment (6-mer frequency, TF over GST control)"
same,binding signal,[6],"1.63 fold enrichment (6-mer frequency, TF over GST control)"
same,binding signal,[7],"1.49 fold enrichment (6-mer frequency, TF over GST control)"
same,binding signal,[8],"1.72 fold enrichment (6-mer frequency, TF over GST control)"
same,binding signal,[9],"1.85 fold enrichment (6-mer frequency, TF over GST control)"
same,binding signal,[10],"1.81 fold enrichment (6-mer frequency, TF over GST control)"
same,binding signal,[11],"1.65 fold enrichment (6-mer frequency, TF over GST control)"
same,binding signal,[12],"1.07 fold enrichment (6-mer frequency, TF over GST control)"
same,binding signal,[13],"1.59 fold enrichment (6-mer frequency, TF over GST control)"
same,binding signal,[14],"1.54 fold enrichment (6-mer frequency, TF over GST control)"
same,binding signal,[15],"1.46 fold enrichment (6-mer frequency, TF over GST control)"
same,binding signal,[16],"1.39 fold enrichment (6-mer frequency, TF over GST control)"
same,binding signal,[17],"1.39 fold enrichment (6-mer frequency, TF over GST control)"
same,binding signal,[18],"1.01 fold enrichment (6-mer frequency, TF over GST control)"
same,binding signal,[19],"1.63 fold enrichment (6-mer frequency, TF over GST control)"
